Among the data in PubChem BioAssay are growth inhibition, inhibition and outcome values, retold here.

A number with no mark means an inactive call. For part of these data: Entries with a potency or affinity are not part of this list. Calls of active or inactive are those of the source. Unless noted, the rule behind the calls is not given here.

A short description of assay [1]: antimalarial activity against Dd2 strain (AID 2302;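 active = growth inhibition above 50% at the single 2 µM test dose, taken to imply half-maximal potency below 2 µM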;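 note: 0% = DMSO untreated growth and 100% = chloroquine plus artemisinin killed control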). Conditions: P. falciparum Dd2 in RBCs, LDH growth readout, 72 h; at 2 µM; stronger effect = higher value.
Assay [2] can be described thus: human hepatoma cell viability loss – ATP luminescence, cytotoxicity control for P. falciparum antimalarial project, primary screen (AID 2303;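 active = inhibition above 50%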;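 note: 0% = DMSO wells and 100% = digitonin-killed cells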). Conditions: HepG2 viability, 24-48 h, at 10 µM, stronger effect = higher value.
The target of assay [3] is L-lactate dehydrogenase (Plasmodium falciparum (isolate CDC / Honduras)) (UniProt Q27743). As to the kind of experiment: PfLDH activity inhibition – cell lysate, 3D7 strain, counter-screen for P. falciparum growth inhibition project (AID 2304).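 Note: 0% = vehicle and 100% = reference inhibitor.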 As to conditions: P. falciparum 3D7 crude extract, LDH APAD/NBT absorbance; at 2 µM; stronger effect = higher value. For orientation: The purpose of a counterscreen is to sort out artefacts and off-target activity.

A short description of assay [4]: inhibition of 3D7 malaria parasite growth – strain 3D7 (AID 2306).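 Note: 0% = DMSO wells and 100% = chloroquine plus artemisinin control wells.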 Conditions: P. falciparum 3D7 erythrocytic growth, LDH absorbance, 72 h; at 2 µM; stronger effect = higher value.
Assay [5] has as its target Plasmodium falciparum protein kinase 6 (PK6, PF3D7_1337100) (UniProt Q8IDW1). As to the kind of experiment: PfPK6 kinase inhibitors, biochemical, TCAMS library (AID 1159586). As to conditions: recombinant PfPK6, Kinase-Glo ATP depletion luminescence. Background: Kinase-Glo measures the ATP left after a reaction by luminescence.
The target in assay [6] is Protein kinase 7 (PK7), Plasmodium falciparum 3D7 (PF3D7_0213400) (UniProt Q7YTF7). As to the kind of experiment: inhibition of Plasmodium PK7 catalytic activity – biochemical, TCAMS antimalarial set, Kinase-Glo luminescence (AID 1159587). As to conditions: recombinant PfPK7, Kinase-Glo ATP depletion luminescence.
The target in assay [7] is Calcium-dependent protein kinase 4 (Plasmodium falciparum (isolate 3D7)) (UniProt Q8IBS5). As to the kind of experiment: PfCDPK4 kinase inhibitors, biochemical, TCAMS library (AID 1159588; cut-off not given, nearly all actives have IC50 up to about 0.91 µM). As to conditions: recombinant PfCDPK4, Kinase-Glo ATP depletion luminescence.
Calcium-dependent protein kinase 4 (Plasmodium falciparum (isolate 3D7)), sequence (Q8IBS5 whole entry, looked up): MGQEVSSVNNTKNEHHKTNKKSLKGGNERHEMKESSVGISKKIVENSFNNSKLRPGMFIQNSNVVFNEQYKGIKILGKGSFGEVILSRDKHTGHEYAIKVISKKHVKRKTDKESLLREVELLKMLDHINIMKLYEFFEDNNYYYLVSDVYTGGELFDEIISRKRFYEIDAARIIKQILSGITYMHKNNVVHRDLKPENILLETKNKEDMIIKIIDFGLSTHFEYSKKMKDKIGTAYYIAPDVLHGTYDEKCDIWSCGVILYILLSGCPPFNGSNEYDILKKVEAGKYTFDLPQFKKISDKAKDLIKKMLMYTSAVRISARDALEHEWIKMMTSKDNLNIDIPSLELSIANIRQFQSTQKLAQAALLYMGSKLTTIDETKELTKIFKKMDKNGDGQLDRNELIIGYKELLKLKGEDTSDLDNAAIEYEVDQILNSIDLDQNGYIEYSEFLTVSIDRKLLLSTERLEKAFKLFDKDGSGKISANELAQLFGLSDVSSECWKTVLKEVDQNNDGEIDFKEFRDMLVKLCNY

Protein kinase 7 (PK7), Plasmodium falciparum 3D7 (PF3D7_0213400), sequence (Q7YTF7 1-343): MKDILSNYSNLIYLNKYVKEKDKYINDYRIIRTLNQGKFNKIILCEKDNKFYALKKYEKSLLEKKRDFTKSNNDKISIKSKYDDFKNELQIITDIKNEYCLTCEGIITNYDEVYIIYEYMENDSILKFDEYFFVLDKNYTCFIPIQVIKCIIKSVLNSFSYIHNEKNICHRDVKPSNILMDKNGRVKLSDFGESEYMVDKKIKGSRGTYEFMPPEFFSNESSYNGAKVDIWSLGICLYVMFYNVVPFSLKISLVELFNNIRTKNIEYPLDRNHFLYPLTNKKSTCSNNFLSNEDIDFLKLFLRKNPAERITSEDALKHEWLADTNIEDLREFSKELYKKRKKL
Plasmodium falciparum protein kinase 6 (PK6, PF3D7_1337100), sequence (Q8IDW1 1-305): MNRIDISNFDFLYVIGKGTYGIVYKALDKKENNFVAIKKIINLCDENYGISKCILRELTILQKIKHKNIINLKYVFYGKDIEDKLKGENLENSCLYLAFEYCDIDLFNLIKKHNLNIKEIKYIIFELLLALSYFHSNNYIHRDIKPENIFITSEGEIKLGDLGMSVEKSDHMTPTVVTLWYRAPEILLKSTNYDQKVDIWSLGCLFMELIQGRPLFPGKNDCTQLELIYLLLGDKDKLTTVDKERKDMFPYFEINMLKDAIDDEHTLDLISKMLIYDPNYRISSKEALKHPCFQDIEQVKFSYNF
L-lactate dehydrogenase (Plasmodium falciparum (isolate CDC / Honduras)), sequence (Q27743 whole entry, looked up): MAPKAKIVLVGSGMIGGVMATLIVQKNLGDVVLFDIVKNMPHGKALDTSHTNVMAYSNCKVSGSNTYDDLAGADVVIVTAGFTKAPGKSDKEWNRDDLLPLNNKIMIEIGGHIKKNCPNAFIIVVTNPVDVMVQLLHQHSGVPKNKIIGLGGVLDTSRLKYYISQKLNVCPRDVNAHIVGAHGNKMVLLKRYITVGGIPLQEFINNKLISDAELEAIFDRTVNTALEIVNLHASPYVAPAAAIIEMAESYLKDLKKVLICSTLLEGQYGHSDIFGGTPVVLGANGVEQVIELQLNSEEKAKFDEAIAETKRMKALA

By inhibition is commonly meant the drop in the measured response relative to a control, in per cent. `Cn1c(Nc2cc(C(C)(C)C)on2)nc2cc(Nc3ccnc(Nc4cccc(CS(C)(=O)=O)c4)n3)ccc21`: the growth inhibition in assay [1] was 94% (active); in assay [4] it was 99% (active). The inhibition is 63% (active) in assay [2] and -4% in assay [3]. Besides, the result in assay [5], in assay [6] and in assay [7] was inactive.
As for `O=C(NCCCN1CCCCC1)c1ccc(Nc2nccc(Nc3ccc(Oc4ccccc4)cc3)n2)cc1`, the growth inhibition was 61% (active) in assay [1] and 100% (active) in assay [4]. For the same molecule, the inhibition was 30% in assay [2] and -3% in assay [3]. For the same molecule, the result in assay [5], in assay [6] and in assay [7] was inactive.
For `CN(C)Cc1ccc(-c2ccc3c(Nc4ccc(Oc5ccccn5)cc4)ccnc3c2)o1`, the growth inhibition in assay [1] was 100% (active); in assay [4] it was 101% (active). Besides, the inhibition in assay [2] is 18%; in assay [3], 1%. For the same molecule, the outcome in assay [5], in assay [6] and in assay [7] was inactive.
Regarding `O=C(NCCN1CCCC1)c1cccc(Nc2nccc(Nc3ccc(Oc4ccccc4)cc3)n2)c1`, the growth inhibition is 18% in assay [1] and 100% (active) in assay [4]. In addition, the inhibition in assay [2] is 33%; in assay [3], -3%. Further, the result in assay [5], in assay [6] and in assay [7] was inactive.
On to `CCn1c(-c2nonc2N)nc2c(-c3cccc(NC(=O)Nc4ccc(C(F)(F)F)cc4)c3)ncc(OCCCN)c21`, for which the growth inhibition in assay [1] is 63% (active); in assay [4], 94% (active). In addition, the inhibition in assay [2] was 36%; in assay [3], 6%. Also, the result in assay [5] and in assay [6] was inactive.
Regarding `O=C(Nc1cccc(-c2nn3ncccc3c2-c2ccnc(Nc3cccc(-c4cnco4)c3)n2)c1)c1c(F)cccc1F`, the growth inhibition in assay [1] is 98% (active); in assay [4] it was 97% (active). Besides, the inhibition in assay [2] was 96% (active); in assay [3], 2%. Moreover, the result in assay [5] and in assay [6] was inactive.
For the molecule `CN1CCN(c2ccc(Nc3ncc(Cl)c(Nc4cccnc4C(N)=O)n3)cc2)CC1`, the growth inhibition in assay [1] was 97% (active); in assay [4], 95% (active). The inhibition is 99% (active) in assay [2] and -1% in assay [3]. The outcome in assay [5], in assay [6] and in assay [7] was inactive.
As for `CC(C)(CNC(=O)C1CCN(CCOc2ccc(F)c(F)c2)CC1)c1nc(-c2ccc(Cl)c(O)c2)c(-c2ccncc2)[nH]1`, the figures for the growth inhibition in assay [1] and in assay [4] were 19% and 101% (active), respectively. The values for the inhibition in assay [2] and in assay [3] were 41% and -1%, respectively. Besides, the result in assay [5], in assay [6] and in assay [7] was inactive.
For the molecule `c1ccc(Oc2ccc(Nc3ccnc4cc(-c5ccc(CNCCN6CCOCC6)o5)ccc34)cc2)cc1`, the growth inhibition in assay [1] and in assay [4] was 99% (active) throughout. For the same molecule, the inhibition was 20% in assay [2] and -3% in assay [3]. Besides, the outcome in assay [5], in assay [6] and in assay [7] was inactive.
As for `CN(C)Cc1ccc(-c2ccc3c(Nc4ccc(Cl)cc4F)ccnc3c2)o1`, the growth inhibition is 99% (active) in assay [1] and 100% (active) in assay [4]. The inhibition in assay [2] is 13%; in assay [3], -3%. Moreover, the outcome in assay [5], in assay [6] and in assay [7] was inactive.
As to `Cc1cccc(Nc2nc(NCCCCN)nc3cc[nH]c(=O)c23)c1`, the growth inhibition was 97% (active) in assay [1] and 98% (active) in assay [4]. Further, the inhibition is 34% in assay [2] and 0% in assay [3]. Also, the outcome in assay [5] and in assay [6] was inactive.
With `CC(C)(CN)c1nc(-c2ccc(Cl)c(O)c2)c(-c2ccnc(N)n2)[nH]1`, the growth inhibition in assay [1] and in assay [4] was 95% (active) in each case. In addition, the inhibition is 34% in assay [2] and -5% in assay [3]. Also, the result in assay [5], in assay [6] and in assay [7] was inactive.
As for `O=C(NCC(c1ccc(C(F)(F)F)cc1)N1CCCC1)c1cc(-c2ccncc2)c(-c2cccc(O)c2)o1` (stereo unspecified), the growth inhibition in assay [1] is 53% (active); in assay [4], 95% (active). Besides, the results for the inhibition in assay [2] and in assay [3] were 9% and 0%, respectively. Moreover, the outcome in assay [5] and in assay [6] was inactive.
`CNC(=O)c1ccccc1Nc1nc(Nc2ccc(N3CCN(C)CC3)nc2)ncc1C`: the growth inhibition is 50% (active) in assay [1] and 92% (active) in assay [4]. In addition, the results for the inhibition in assay [2] and in assay [3] were 75% (active) and 4%, respectively. Further, the outcome in assay [6] and in assay [7] was inactive.
For the molecule `CCn1c(-c2nonc2N)nc2c(-c3cccc(NC(=O)Nc4cccc(Cl)c4)c3)ncc(OCCCN)c21`, the growth inhibition was 78% (active) in assay [1] and 91% (active) in assay [4]. In addition, the inhibition is 9% in assay [2] and -1% in assay [3]. Also, the outcome in assay [5] and in assay [6] was inactive.
As for `CCn1c(-c2nonc2N)nc2c(-c3cccc(Cl)c3)ncc(OCCCNCc3cnc(C)nc3N)c21`, the values for the growth inhibition in assay [1] and in assay [4] were 48% and 93% (active), respectively. Further, the inhibition in assay [2] was 21%; in assay [3], 3%. In addition, the result in assay [5] and in assay [6] was inactive.
On to `COc1ccc(Nc2ncc3c(-c4cccc(NC(=O)Cc5ccc(O)cc5)c4)c[nH]c3n2)cc1OC`, for which the growth inhibition in assay [1] was 99% (active); in assay [4] it was 102% (active). The inhibition in assay [2] was 48%; in assay [3], -2%. Moreover, the result in assay [6] and in assay [7] was inactive.
For the molecule `CCn1c(-c2nonc2N)nc2c(-c3cccc(NC(=O)NC45CC6CC(CC(C6)C4)C5)c3)ncc(OCCCN)c21`, the growth inhibition in assay [1] is 63% (active); in assay [4] it was 94% (active). Moreover, the inhibition is 100% (active) in assay [2] and -2% in assay [3]. Moreover, the result in assay [5] and in assay [6] was inactive.
With `NCCNC(=O)c1ccc(-c2cnc3[nH]cc(-c4ccc(C(N)=O)cc4)c3c2)cc1`, the results for the growth inhibition in assay [1] and in assay [4] were 98% (active) and 99% (active), respectively. The inhibition in assay [2] is 2%; in assay [3], -2%. Also, the result in assay [6] and in assay [7] was inactive.
As for `Cc1csc(-c2ncc(OC[C@@H](N)Cc3ccccc3)cc2-c2ccc3n[nH]c(C)c3c2)c1`, the growth inhibition in assay [1] was 35%; in assay [4], 98% (active). The inhibition in assay [2] is 48%; in assay [3], 4%. Also, the outcome in assay [5] and in assay [6] was inactive.
Consider `CN(C)Cc1cccc(-c2cc3c(-c4cnn(C)c4)c(Cl)cnc3[nH]2)c1`, for which the growth inhibition was 21% in assay [1] and 96% (active) in assay [4]. Also, the values for the inhibition in assay [2] and in assay [3] were 75% (active) and -5%, respectively. Also, the result in assay [6] and in assay [7] was inactive.
For `NS(=O)(=O)CCc1cccc(Nc2nccc(-c3c(-c4cccc(NC(=O)c5c(F)cccc5F)c4)nn4ccccc34)n2)c1`, the growth inhibition in assay [1] is 97% (active); in assay [4], 98% (active). In addition, the inhibition in assay [2] is 84% (active); in assay [3] it was 3%. Also, the result in assay [5] and in assay [6] was inactive.
